Screens as filed in PubChem.
3T3 cytotox – kills NIH 3T3 cells | NIH 3T3 viability, CellTiter-Glo ATP luminescence, 48-72 h | Potency, µM (titrated, usually from 96.7 µM), usual class: inhibitors | hit rate 4.3% among 94,000 | AID 1345082; further: nearly all actives have a fitted effect of over 55% in size
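First NIH 3T3 cells are plated at 400 cells/well; next compound is pinned in; then plates incubate 48 or 72 hr at 37 °C; finally CellTiter-Glo is added and luminescence read after 10 min.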
NPR1 antag – antagonists of human natriuretic peptide receptor Npr1 | Potency, µM (series often up to 46.3 µM), most hits filed as inhibitors | AID 1347048 | hit rate 1.6% among 76,000 | HEK293 hNpr1 GloSensor cGMP, ANP-stimulated luminescence; calls by dose curve; further: nearly all actives have a fitted effect of over 60% in size
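HEK293 cells stably expressing human Npr1 and cGMP GloSensor pGS-40F, loaded 2 h with 2% GloSensor reagent, given compound 30 min at room temperature. Luminescence read before and 20 min after 0.1 nM hNppA.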
HEK293 tox – kills HEK 293 cells | hit rate 6.6% among 94,000 | Potency, µM (series often up to 115 µM), hits mostly inhibitors | HEK 293 viability, ATP luminescence (CellTiter-Glo), 48-72 h; further: nearly all actives have a fitted effect of over 60% in size
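HEK 293 cells at 250 cells/well were exposed to compounds by pintool transfer for 48 or 72 hr at 37 degree Celsius, 5% CO2. Viability was read as ATP-coupled luminescence with CellTiter-Glo after 10 min at room temperature.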
Luciferase inh – blocks purified firefly luciferase enzyme activity; P08659; purified P. pyralis luciferase, luminescence, biochemical; Potency, µM (titrated, usually from 115 µM), actives largely listed as inhibitors; hit rate 2.5% among 76,000; further: nearly all actives have a fitted effect of over 65% in size
Target sequence (P08659 whole entry, looked up): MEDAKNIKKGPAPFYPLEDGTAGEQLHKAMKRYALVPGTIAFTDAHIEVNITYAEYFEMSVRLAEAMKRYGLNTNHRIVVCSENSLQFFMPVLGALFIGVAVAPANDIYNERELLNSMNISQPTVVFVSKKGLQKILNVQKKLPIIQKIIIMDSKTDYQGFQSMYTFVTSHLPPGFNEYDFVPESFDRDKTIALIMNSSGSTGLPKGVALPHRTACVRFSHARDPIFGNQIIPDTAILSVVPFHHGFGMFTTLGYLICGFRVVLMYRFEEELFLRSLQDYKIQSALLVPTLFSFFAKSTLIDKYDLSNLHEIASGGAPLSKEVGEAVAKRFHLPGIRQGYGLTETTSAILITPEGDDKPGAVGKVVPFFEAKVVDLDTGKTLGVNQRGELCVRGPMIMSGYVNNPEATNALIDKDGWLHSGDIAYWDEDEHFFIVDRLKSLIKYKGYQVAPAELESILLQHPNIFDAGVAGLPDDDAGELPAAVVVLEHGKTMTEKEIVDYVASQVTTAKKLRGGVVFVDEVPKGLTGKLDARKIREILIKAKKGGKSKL
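Luminescence read by CCD imager after adding enzyme (10nM final) to wells holding compound, titrated in qHTS. Substrates 10uM each D-luciferin and ATP; buffer 50mM Tris acetate pH 7.5, 10mM Mg acetate, Tween-20, BSA.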
A number is an active result. This is a sample that favours compounds with a hit; in the whole collection about 11% have one here. Unless noted, the call rests on the fitted dose curve; in most records, active means well fitted curve in the direction sought with a large enough effect; inconclusive means small, poorly fitted or top-dose-only effect, or another doubt; inactive means no such curve, though single readings can be large; an effect the other way counts as inactive or inconclusive.

Screening CS(=O)(=O)N1CCC(OC2CCN(C(=O)Nc3ccc4c(c3)OCCO4)CC2)CC1 returned 3T3 cytotox inactive, NPR1 antag inactive, HEK293 tox inactive and Luciferase inh 35.5µM.
For CCOCC(=O)N1CCc2nc3cc(-c4ccc(OC)cc4)[nH]n3c(=O)c2C1 the results were 3T3 cytotox inconclusive, NPR1 antag inactive, HEK293 tox inconclusive and Luciferase inh inconclusive.
CC1(CCCCN2CCOCC2)COc2ccc(C(=O)Nc3ccc4[nH]ccc4c3)cc2N1 (stereo not given) was read as 3T3 cytotox inactive, NPR1 antag inconclusive, HEK293 tox inconclusive and Luciferase inh inactive.
CC(C)(C)C1CCC2(CC1)NC(=O)N(CC(=O)Nc1ccc(F)cc1F)C2=O (stereo not given) was read as 3T3 cytotox inactive, NPR1 antag inactive, HEK293 tox inconclusive and Luciferase inh inactive.
For Cc1ccc(C2Cn3cnc(C(=O)N4CCC(C(=O)NCCc5ccccc5)CC4)c3CO2)cc1 (stereo not given) the results were 3T3 cytotox inactive, NPR1 antag inactive, HEK293 tox inactive and Luciferase inh inconclusive.
For COc1cc(=O)n2c(c1C(=O)Nc1cc(Cl)ccc1F)CCCC2 the results were 3T3 cytotox inactive, NPR1 antag inactive, HEK293 tox inactive and Luciferase inh inactive.
For CCCNC(=O)N1CC(Oc2cccc(-c3nc(-c4ccccc4)no3)c2)C1 the results were 3T3 cytotox inactive, NPR1 antag inactive, HEK293 tox 28µM and Luciferase inh inactive.
Screening CN(c1ccccc1)c1ccc2nnc(-c3cc(C(=O)NCc4ccncc4)ccn3)n2n1 returned 3T3 cytotox inconclusive, NPR1 antag inactive, HEK293 tox 71µM and Luciferase inh inactive.
C[S+](=O)([O-])N1Cc2ccccc2CC2(CCCN2CC2CCCC2)C1 (stereo not given) was read as 3T3 cytotox inactive and HEK293 tox inconclusive.
COCc1cn([C@H]2CO[C@H]3[C@@H]2OC[C@@H]3N)nn1 was read as 3T3 cytotox inactive, NPR1 antag inactive, HEK293 tox inactive and Luciferase inh inactive.
Screening Cc1ccc(NC(=O)N2CCc3c(C(=O)NC(C)c4cccnc4)cccc32)cc1 (stereo not given) returned 3T3 cytotox inconclusive, NPR1 antag 4.5µM, HEK293 tox inconclusive and Luciferase inh 0.4µM.
CC(C)COC(=O)N1C[C@@H](CO)[C@@H]2Oc3c(F)cccc3[C@@H]21 was read as 3T3 cytotox 31.6µM and HEK293 tox inconclusive.
For O=C(NCC(F)F)C1CCCCN1Cc1ccc(-c2cccs2)cc1 (stereo not given) the results were 3T3 cytotox inactive and HEK293 tox 25µM.
For Cn1nc(-c2ccncc2)cc1NC(=O)c1ccc(C(F)(F)F)cc1 the results were 3T3 cytotox inconclusive and HEK293 tox 11.2µM.
For COc1cccc(NC(=O)Cn2c(C)ccc(NC(=O)Nc3ccc(C)cc3)c2=O)c1 the results were 3T3 cytotox inconclusive, NPR1 antag inconclusive, HEK293 tox 79µM and Luciferase inh 1µM.
Screening O=c1n(-c2ccc([N+](=O)[O-])cc2)nc2n1CCN(Cc1cccc3ccccc13)C2 returned 3T3 cytotox inconclusive, NPR1 antag inactive, HEK293 tox inconclusive and Luciferase inh inactive.
COc1ccc(NC2CCCN(C(=O)CCCS(N)(=O)=O)C2)cc1 (stereo not given) was read as 3T3 cytotox inactive, NPR1 antag inactive, HEK293 tox inactive and Luciferase inh inactive.
Screening COc1ccc(-c2cn3c(n2)N(C(=O)Cc2cccs2)CCC3)cc1 returned 3T3 cytotox inconclusive, NPR1 antag inactive, HEK293 tox inconclusive and Luciferase inh inactive.
Screening COc1ncccc1-c1ncc2c(n1)OCCN(Cc1ccccc1)C2=O returned 3T3 cytotox inconclusive, NPR1 antag inactive, HEK293 tox inactive and Luciferase inh inactive.
`CCn1nc(C)c(-c2cc(C(=O)N3CCC(CCOc4ccccc4OC)C3)no2)c1C` (stereo not given) gave 3T3 cytotox inconclusive, NPR1 antag inactive, HEK293 tox 45µM and Luciferase inh inactive.
FC(F)(F)c1ccc(N2C3CCC2CN(Cc2ccc(-c4ccccc4)cc2)C3)cc1 was read as 3T3 cytotox inactive, NPR1 antag inactive, HEK293 tox inactive and Luciferase inh inactive.
For COc1ccc(Cl)cc1NC(=O)CCC1CCCN(C(=O)c2ccoc2C)C1 (stereo not given) the results were 3T3 cytotox inconclusive, NPR1 antag inactive, HEK293 tox 31.6µM and Luciferase inh inactive.
For COCCNc1cc(-c2cccc(C(F)(F)F)c2)nc2c(C)noc12 the results were 3T3 cytotox inconclusive, NPR1 antag inactive, HEK293 tox 89µM and Luciferase inh inactive.
Screening O=[S+]([O-])(NC1CCCN(c2ccc3nnc(-c4ccccc4)n3n2)C1)c1ccccc1 (stereo not given) returned 3T3 cytotox inconclusive and HEK293 tox 22µM.
For COc1ccccc1-c1cccc(CN2CCC(NC(=O)c3ccccc3Cl)CC2)c1 the results were 3T3 cytotox inconclusive and HEK293 tox 79µM.
Screening CCOc1cc(=O)n2c(c1C(=O)Nc1ccc3c(c1)OCCO3)CCCCC2 returned 3T3 cytotox inactive, NPR1 antag inactive, HEK293 tox inactive and Luciferase inh 40µM.
For CCCCNC(=O)CC(c1cccc2c1OCO2)c1c[nH]c2c(CC)cccc12 (stereo not given) the results were 3T3 cytotox inconclusive, NPR1 antag inactive, HEK293 tox 45µM and Luciferase inh inactive.
For O=C1NCCCCCN(Cc2cn[nH]c2-c2cccs2)[C@H]2CCC[C@@H]12 the results were 3T3 cytotox inactive, NPR1 antag inactive, HEK293 tox inactive and Luciferase inh inactive.
`CCc1nc(NCCc2cc(OC)cc(OC)c2)c2cnn(C)c2n1` gave 3T3 cytotox inconclusive, NPR1 antag inactive, HEK293 tox inconclusive and Luciferase inh inactive.
CCOc1ccc(CC(=O)N2CCN(c3cc(-c4cccs4)[nH]n3)CC2)cc1OCC was read as 3T3 cytotox 28.2µM, NPR1 antag inactive, HEK293 tox 44.7µM and Luciferase inh inactive.
Screening Cn1ncc2c(C(=O)NC3CCC3)cc(-c3ccc(C(F)(F)F)cc3)nc21 returned 3T3 cytotox 35µM and HEK293 tox 40µM.
Screening CCOc1ccccc1CN1CCCCCCNC(=O)CC1c1ccccc1 (stereo not given) returned 3T3 cytotox 25µM, NPR1 antag inactive, HEK293 tox 32µM and Luciferase inh inactive.
`Cc1cccc(-c2ccc3c(c2)C(=O)N2CC[C@H](NS(=O)(=O)c4cccs4)[C@H]2C(=O)N3)c1C` gave 3T3 cytotox inconclusive, NPR1 antag inactive, HEK293 tox inconclusive and Luciferase inh inactive.
COCC(=O)N1CCC(Oc2nccnc2N2CCc3ccccc32)C1 (stereo not given) was read as 3T3 cytotox inactive, NPR1 antag inactive, HEK293 tox inactive and Luciferase inh 35.5µM.
`CCN1c2cc(C(=O)Nc3cccc(OC(F)(F)F)c3)ccc2C(=O)N2CCCCC21` (stereo not given) gave 3T3 cytotox inconclusive, NPR1 antag inactive, HEK293 tox 25µM and Luciferase inh inactive.
